# Assay results: publication PMC5540273 (PLoS ONE, 2017)
# “And” between values parts separate entries of the source, which are not always exact repeats. Identical values can stand only once. Like-named read-outs stand apart in the source and are kept apart here.
# Assays:
# [1] = tested on: AKT3; conditions: concentration: 1 μM, replicates: in singlicate, n = 1
# [2] = tested on: ALK; conditions: concentration: 1 μM, replicates: in singlicate; n = 1
# [3] = tested on: T1, AMPK-alpha1; conditions: concentration: 1 μM, replicates: in singlicate, n = 1
# T1 construct: gene PRKAA1
# [4] = tested on: T2, AMPK-alpha2; conditions: concentration: 1 μM, replicates: in singlicate; n = 1
# T2 construct: gene PRKAA2
# [5] = tested on: ANKK1; conditions: concentration: 1 μM, replicates: in singlicate, n = 1
# [6] = tested on: T3, ARK5; conditions: concentration: 1 μM, replicates: in singlicate, n = 1
# T3 construct: gene NUAK1
# [7] = tested on: T4, ASK1; conditions: concentration: 1 μM, replicates: in singlicate, n = 1
# T4 construct: gene MAP3K5
# [8] = tested on: T5, ASK2; conditions: concentration: 1 μM, replicates: in singlicate, n = 1
# T5 construct: gene MAP3K6
# [9] = tested on: AURKA; conditions: concentration: 1 μM, replicates: in singlicate, n = 1
# [10] = tested on: AURKB; conditions: concentration: 1 μM, replicates: in singlicate, n = 1
# [11] = tested on: AURKC; conditions: concentration: 1 μM, replicates: in singlicate; n = 1
# [12] = tested on: AXL; conditions: concentration: 1 μM, replicates: in singlicate, n = 1
# [13] = tested on: T6, BIKE; conditions: concentration: 1 μM, replicates: in singlicate, n = 1
# T6 construct: gene BMP2K
# [14] = tested on: BLK; conditions: concentration: 1 μM, replicates: in singlicate; n = 1
# [15] = tested on: BMPR1A; conditions: concentration: 1 μM, replicates: in singlicate; n = 1
# [16] = tested on: BMPR1B; conditions: concentration: 1 μM, replicates: in singlicate, n = 1
# [17] = tested on: BMPR2; conditions: concentration: 1 μM, replicates: in singlicate, n = 1
# [18] = tested on: BMX; conditions: concentration: 1 μM, replicates: in singlicate, n = 1
# [19] = tested on: BRAF; conditions: concentration: 1 μM, replicates: in singlicate, n = 1
# [20] = tested on: T7, BRK; conditions: concentration: 1 μM, replicates: in singlicate, n = 1
# T7 construct: gene PTK6
# 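Note: KINOMEscan kinase panel screen.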
smiles,measurement,setting,value
O=C(c1ccc(-c2cc(-c3c[nH]nc3-c3ccccn3)ccn2)cc1)N1CCCC1 [GW792479],%Inh,[1],0%
same,%Inh,[2],16%
same,%Inh,[3],0%
same,%Inh,[4],12%
same,%Inh,[5],0%
same,%Inh,[6],0%
same,%Inh,[7],4%
same,%Inh,[8],0%
same,%Inh,[9],0%
same,%Inh,[10],11%
same,%Inh,[11],0%
same,%Inh,[12],0%
same,%Inh,[13],18%
same,%Inh,[14],9%
same,%Inh,[15],0%
same,%Inh,[16],9%
same,%Inh,[17],0%
same,%Inh,[18],12%
same,%Inh,[19],0%
same,%Inh,[20],0%
Fc1ccc(-c2ncn(CCCNCc3ccccc3)c2-c2ccncc2)cc1,%Inh,[1],0%
same,%Inh,[2],0%
same,%Inh,[3],22%
same,%Inh,[4],0%
same,%Inh,[5],0%
same,%Inh,[6],0%
same,%Inh,[7],11%
same,%Inh,[8],1%
same,%Inh,[9],19%
same,%Inh,[10],8%
same,%Inh,[11],0%
same,%Inh,[12],18%
same,%Inh,[13],0%
same,%Inh,[14],7%
same,%Inh,[15],13%
same,%Inh,[16],24%
same,%Inh,[17],16%
same,%Inh,[18],7%
same,%Inh,[19],16%
same,%Inh,[20],3%
C[C@H]1CC[C@@H](C(=O)Nc2ccccc2)CN1c1cc(-c2ccc3c(N)n[nH]c3c2)nc(N)n1 [GSK2283293],%Inh,[1],0%
same,%Inh,[2],30%
same,%Inh,[3],0%
same,%Inh,[4],13%
same,%Inh,[5],11%
same,%Inh,[6],1%
same,%Inh,[7],0%
same,%Inh,[8],5%
same,%Inh,[9],0%
same,%Inh,[10],6%
same,%Inh,[11],25%
same,%Inh,[12],0%
same,%Inh,[13],23%
same,%Inh,[14],50%
same,%Inh,[15],0%
same,%Inh,[16],0%
same,%Inh,[17],0%
same,%Inh,[18],7%
same,%Inh,[19],0%
same,%Inh,[20],19%
Fc1ccc(Nc2nccc(-c3c(-c4ccc(Cl)cc4)nn4ncccc34)n2)cc1F [GW829058],%Inh,[1],15%
same,%Inh,[2],43%
same,%Inh,[3],17%
same,%Inh,[4],0%
same,%Inh,[5],10%
same,%Inh,[6],0%
same,%Inh,[7],2%
same,%Inh,[8],26%
same,%Inh,[9],32%
same,%Inh,[10],27%
same,%Inh,[11],0%
same,%Inh,[12],1%
same,%Inh,[13],0%
same,%Inh,[14],0%
same,%Inh,[15],18%
same,%Inh,[16],18%
same,%Inh,[17],32%
same,%Inh,[18],5%
same,%Inh,[19],37%
same,%Inh,[20],6%
Nc1nc(-c2ccc3c(N)n[nH]c3c2)cc(N2CCC[C@@H](C(=O)Nc3ccccc3)C2)n1.O=C(O)C(F)(F)F.O=C(O)C(F)(F)F [GSK2288359],%Inh,[1],0%
same,%Inh,[2],5%
same,%Inh,[3],9%
same,%Inh,[4],26%
same,%Inh,[5],12%
same,%Inh,[6],0%
same,%Inh,[7],1%
same,%Inh,[8],0%
same,%Inh,[10],0%
same,%Inh,[11],34%
same,%Inh,[12],0%
same,%Inh,[13],29%
same,%Inh,[14],0%
same,%Inh,[15],0%
same,%Inh,[16],0%
same,%Inh,[17],10%
same,%Inh,[18],0%
same,%Inh,[19],5%
same,%Inh,[20],5%
Cl.c1ccc(Cn2ccc3cc(Nc4ncnc5ccccc45)ccc32)cc1 [GW275568],%Inh,[1],0%
same,%Inh,[2],0%
same,%Inh,[3],11%
same,%Inh,[4],0%
same,%Inh,[5],43%
same,%Inh,[6],29%
same,%Inh,[7],1%
same,%Inh,[8],0%
same,%Inh,[9],17%
same,%Inh,[10],30%
same,%Inh,[11],0%
same,%Inh,[12],0%
same,%Inh,[13],13%
same,%Inh,[14],0%
same,%Inh,[15],0%
same,%Inh,[16],0%
same,%Inh,[17],13%
same,%Inh,[18],18%
same,%Inh,[19],0%
same,%Inh,[20],0%
COc1ccc(Nc2nccc(N3CCC(NC(=O)Nc4ccc5c(c4)OCO5)C3)n2)cc1 (stereo not shown) [GSK1379745],%Inh,[1],0%
same,%Inh,[2],20%
same,%Inh,[3],24%
same,%Inh,[4],24%
same,%Inh,[5],2%
same,%Inh,[6],9%
same,%Inh,[7],9%
same,%Inh,[8],5%
same,%Inh,[9],6%
same,%Inh,[10],13%
same,%Inh,[11],43%
same,%Inh,[12],22%
same,%Inh,[13],33%
same,%Inh,[14],25%
same,%Inh,[15],13%
same,%Inh,[16],0%
same,%Inh,[17],23%
same,%Inh,[18],13%
same,%Inh,[19],2%
same,%Inh,[20],10%
COc1ccc(-c2oc3ncnc(N)c3c2-c2ccc(OC)cc2)cc1 [SB-589132],%Inh,[1],0%
same,%Inh,[2],32%
same,%Inh,[3],0%
same,%Inh,[4],10%
same,%Inh,[5],0%
same,%Inh,[6],13%
same,%Inh,[7],11%
same,%Inh,[8],7%
same,%Inh,[9],0%
same,%Inh,[10],30%
same,%Inh,[11],0%
same,%Inh,[12],13%
same,%Inh,[13],0%
same,%Inh,[14],66%
same,%Inh,[15],0%
same,%Inh,[16],0%
same,%Inh,[17],30%
same,%Inh,[18],0%
same,%Inh,[19],38%
same,%Inh,[20],15%
OCCOCCn1ccc2ncnc(Nc3ccc(Oc4cccc(Cl)c4)c(Cl)c3)c21,%Inh,[1],0%
same,%Inh,[2],0%
same,%Inh,[3],0%
same,%Inh,[4],0%
same,%Inh,[5],0%
same,%Inh,[6],0%
same,%Inh,[7],0%
same,%Inh,[8],0%
same,%Inh,[9],0%
same,%Inh,[10],0%
same,%Inh,[11],0%
same,%Inh,[12],0%
same,%Inh,[13],0%
same,%Inh,[14],3%
same,%Inh,[15],1%
same,%Inh,[16],0%
same,%Inh,[17],0%
same,%Inh,[18],13%
same,%Inh,[19],0%
same,%Inh,[20],0%
CCc1nc(-c2cccc(C)c2)c(-c2ccnc(NC(=O)c3ccccc3)c2)s1,%Inh,[1],0%
same,%Inh,[2],27%
same,%Inh,[3],16%
same,%Inh,[4],1%
same,%Inh,[5],0%
same,%Inh,[6],0%
same,%Inh,[7],9%
same,%Inh,[8],0%
same,%Inh,[9],17%
same,%Inh,[10],6%
same,%Inh,[11],0%
same,%Inh,[12],0%
same,%Inh,[13],0%
same,%Inh,[14],16%
same,%Inh,[15],0%
same,%Inh,[16],9%
same,%Inh,[17],8%
same,%Inh,[18],0%
same,%Inh,[19],17%
same,%Inh,[20],0%
COc1ccc(-c2nc3n(c2-c2ccncc2)CCC3)cc1 [SKF-104493],%Inh,[1]; 1 µM,19% and 0%
same,%Inh,[2],0%
same,%Inh,[3]; 1 µM,11% and 9%
same,%Inh,[4],0%
same,%Inh,[5]; 1 µM,0% and 16%
same,%Inh,[6]; 1 µM,0% and 12%
same,%Inh,[7]; 1 µM,0% and 2%
same,%Inh,[8]; 1 µM,30% and 6%
same,%Inh,[9]; 1 µM,16% and 23%
same,%Inh,[10]; 1 µM,23% and 7%
same,%Inh,[11],0%
same,%Inh,[12]; 1 µM,14% and 0%
same,%Inh,[13]; 1 µM,10% and 0%
same,%Inh,[14],0%
same,%Inh,[15],0%
same,%Inh,[16]; 1 µM,0% and 1%
same,%Inh,[17]; 1 µM,39% and 2%
same,%Inh,[18]; 1 µM,0% and 11%
same,%Inh,[19]; 1 µM,23% and 0%
same,%Inh,[20]; 1 µM,2% and 0%
Fc1cccc(COc2ccc(Nc3ncnc4nn5ccccc5c34)cc2Cl)c1 [GW689066],%Inh,[1],0%
same,%Inh,[2],26%
same,%Inh,[3],0%
same,%Inh,[4],0%
same,%Inh,[5],0%
same,%Inh,[6],11%
same,%Inh,[7],8%
same,%Inh,[8],0%
same,%Inh,[9],0%
same,%Inh,[10],0%
same,%Inh,[11],6%
same,%Inh,[12],0%
same,%Inh,[13],15%
same,%Inh,[14],57%
same,%Inh,[15],0%
same,%Inh,[16],0%
same,%Inh,[17],4%
same,%Inh,[18],5%
same,%Inh,[19],0%
same,%Inh,[20],0%
Cc1ccc(O)cc1Nc1cc(C(F)(F)F)nc2ccc(-c3ccncc3)cc12 [GW630823],%Inh,[1],0%
same,%Inh,[2],0%
same,%Inh,[3],0%
same,%Inh,[4],0%
same,%Inh,[5],0%
same,%Inh,[6],0%
same,%Inh,[7],30%
same,%Inh,[8],0%
same,%Inh,[9],0%
same,%Inh,[10],0%
same,%Inh,[11],5%
same,%Inh,[12],0%
same,%Inh,[13],7%
same,%Inh,[14],12%
same,%Inh,[15],0%
same,%Inh,[16],0%
same,%Inh,[17],0%
same,%Inh,[18],17%
same,%Inh,[19],0%
same,%Inh,[20],11%
Nc1nc(-c2cccnc2)c(-c2ccnc3ccccc23)s1 [GW684083],%Inh,[1],0%
same,%Inh,[2],22%
same,%Inh,[3],23%
same,%Inh,[4],20%
same,%Inh,[5],5%
same,%Inh,[6],0%
same,%Inh,[7],0%
same,%Inh,[8],10%
same,%Inh,[9],0%
same,%Inh,[10],7%
same,%Inh,[11],10%
same,%Inh,[12],7%
same,%Inh,[13],34%
same,%Inh,[14],58%
same,%Inh,[15],0%
same,%Inh,[16],55%
same,%Inh,[17],28%
same,%Inh,[18],34%
same,%Inh,[19],0%
same,%Inh,[20],9%
CC(C)(C)c1ccc(-n2cnc3c(N)ncnc32)cc1 [SKF-97263],%Inh,[1],0%
same,%Inh,[2],7%
same,%Inh,[3],14%
same,%Inh,[4],21%
same,%Inh,[5],24%
same,%Inh,[6],10%
same,%Inh,[7],1%
same,%Inh,[8],1%
same,%Inh,[9],7%
same,%Inh,[10],16%
same,%Inh,[11],16%
same,%Inh,[12],15%
same,%Inh,[13],19%
same,%Inh,[14],6%
same,%Inh,[15],0%
same,%Inh,[16],5%
same,%Inh,[17],6%
same,%Inh,[18],16%
same,%Inh,[19],0%
same,%Inh,[20],6%
Cc1ccc(NC(=O)c2cccc(C#N)c2)cc1-c1ccc(C(=O)Nc2ccncc2)cc1 [GSK1398463],%Inh,[1],0%
same,%Inh,[2],31%
same,%Inh,[3],0%
same,%Inh,[4],15%
same,%Inh,[5],0%
same,%Inh,[6],33%
same,%Inh,[7],3%
same,%Inh,[8],8%
same,%Inh,[9],7%
same,%Inh,[10],12%
same,%Inh,[11],6%
same,%Inh,[12],11%
same,%Inh,[13],24%
same,%Inh,[14],31%
same,%Inh,[15],0%
same,%Inh,[16],0%
same,%Inh,[17],0%
same,%Inh,[18],26%
same,%Inh,[19],29%
same,%Inh,[20],14%
